From PubChem BioAssay (NCATS)
Records with an inconclusive call do not appear. A call without a number means that no potency is given here. Values without a mark were called inactive. Activity calls are given as the source filed them. Calls follow the shape of the dose curve; as a rule, active = well fitted inhibition curve with a large enough effect; inconclusive = small, poorly fitted or top-dose-only effect; inactive = flat fitted curve, though single readings scatter.

tested on: CP297; assay: qHTS profiling for inhibitors of Plasmodium falciparum proliferation (AID 504749); also: nearly all actives have a fitted effect of over 60% in size; conditions: P. falciparum in erythrocytes, SYBR Green DNA, 72 h; series mostly up to 28.7 µM
Method in brief: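 P. falciparum-infected erythrocytes (0.3% parasitemia, 2.5% hematocrit) incubated with compound 72 h at 37 C, 5% CO2. Parasite DNA detected by SYBR Green after lysis, overnight at room temperature; normalised to 0.29 uM artemisinin and DMSO.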
Potency is read from the fitted curve at half-maximal effect.

| SMILES | Potency | activity, negative = inhibition |
| --- | --- | --- |
| Cc1ncsc1CCCl | inactive | – |
| c1ccc2c(c1)sc1ccccc12 | inactive | – |
| CCOC(=O)CC(SP(=S)(OC)OC)C(=O)OCC (stereo not given) | inactive | – |
| CCCC(C)(COC(N)=O)COC(N)=O | inactive | – |
| O=C1Nc2ccc(Cl)cc2C(c2ccccc2)=NC1O (stereo not given) | inactive | – |
| CCCCC/C=C\C/C=C\C/C=C\C/C=C\CCCC(=O)NCC(=O)O | – | -4.97% [at 2.67 µM] |
| CNC(C)(C)Cc1ccccc1 | inactive | – |
| CCCCCCC(=O)CCCCCC/C=C/C[C@@H](O)[C@H](O)[C@@](N)(CO)C(=O)O | inactive | – |
| CN1C[C@H](C(=O)N[C@]2(C)O[C@@]3(O)[C@@H]4CCCN4C(=O)[C@H](Cc4ccccc4)N3C2=O)C=C2c3cccc4[nH]cc(c34)C[C@H]21 | 3.38 µM (active) | – |
| CCC1(c2ccccc2)C(=O)N(COC)C(=O)N(COC)C1=O | inactive | – |
| NC(=O)CS(=O)C(c1ccccc1)c1ccccc1 (stereo not given) | inactive | – |
| O=c1[nH]oc2c1CCNC2 | inactive | – |
| COc1c2c(cc3c1OCO3)CCN(C)C2 | inactive | – |
| CCCCCCCCCC(=O)O[C@H]1CC[C@H]2[C@@H]3CCC4=CC(=O)CC[C@@H]4[C@H]3CC[C@]12C | inactive | – |
| COP(=S)(OC)Oc1ccc(SC)c(C)c1 | inactive | – |
| CCC(C)(C)c1ccc(O)cc1 | inactive | – |
| O=C(Nc1ccc(Br)cc1)c1cc(Br)cc(Br)c1O | inactive | – |
| Clc1ccc2c(c1)C(c1ccccc1)=NCc1nncn1-2 | inactive | – |
| C[C@]12CC[C@@H]3c4ccc(OC(=O)N(CCCl)CCCl)cc4CC[C@H]3[C@@H]1CC[C@@H]2O | inactive | – |
| CN1C(=O)CCS(=O)(=O)C1c1ccc(Cl)cc1 (stereo not given) | inactive | – |
| Nc1ccccc1C(=O)O | inactive | – |
| O=C(O)CCCc1ccc(N(CCCl)CCCl)cc1 | inactive | – |
| Nc1nc(N)nc(NC2CC2)n1 | inactive | – |
| O=c1oc2ccccc2c(O)c1Cc1c(O)c2ccccc2oc1=O | inactive | – |
| O=C1Nc2ccc(Cl)cc2C(c2ccccc2Cl)=NC1O (stereo not given) | inactive | – |
| O=C1c2ccccc2C(=O)C1C(=O)C(c1ccccc1)c1ccccc1 | inactive | – |
| CC(C)=CC1C(C(=O)OCN2C(=O)C3=C(CCCC3)C2=O)C1(C)C (stereo not given) | inactive | – |
| CN1C(=O)COc2c(C(=O)NC3CN4CCC3CC4)cc(Cl)cc21 (stereo not given) | inactive | – |
| CCC1(CC)C(=O)C=CNC1=O | inactive | – |
| NCCc1ccc(O)cc1 | inactive | – |
